# From PubChem BioAssay
# BoNT-F LC inh: BoNT/F light chain protease inhibitors, primary screen, biochemical, flow cytometry, MLPCN library; AID 588497, 2011; Multiplex microsphere protease cleavage assay; Botulinum neurotoxin type F light chain protease (Clostridium botulinum); inhibition, % at 10 µM; actives 0.22% (n = 360,000); in the data active = inhibition above about 35%, passing the limit was not always enough; inconclusive = no clear call, values can overlap the other calls; note: plate controls were buffer without enzyme for full effect and enzyme alone for no effect
# Anthrax LF inh2: Bacillus anthracis LF protease inhibitors, primary screen, biochemical, multiplex microsphere, MLPCN library; actives 0.12% (n = 360,000); inhibition, % at 10 µM; Lethal factor (Bacillus anthracis), P15917; AID 588501, 2011; multiplex microsphere protease cleavage assay; note: plate controls were buffer without enzyme for full effect and enzyme alone for no effect
# Target sequence (P15917 whole entry, looked up): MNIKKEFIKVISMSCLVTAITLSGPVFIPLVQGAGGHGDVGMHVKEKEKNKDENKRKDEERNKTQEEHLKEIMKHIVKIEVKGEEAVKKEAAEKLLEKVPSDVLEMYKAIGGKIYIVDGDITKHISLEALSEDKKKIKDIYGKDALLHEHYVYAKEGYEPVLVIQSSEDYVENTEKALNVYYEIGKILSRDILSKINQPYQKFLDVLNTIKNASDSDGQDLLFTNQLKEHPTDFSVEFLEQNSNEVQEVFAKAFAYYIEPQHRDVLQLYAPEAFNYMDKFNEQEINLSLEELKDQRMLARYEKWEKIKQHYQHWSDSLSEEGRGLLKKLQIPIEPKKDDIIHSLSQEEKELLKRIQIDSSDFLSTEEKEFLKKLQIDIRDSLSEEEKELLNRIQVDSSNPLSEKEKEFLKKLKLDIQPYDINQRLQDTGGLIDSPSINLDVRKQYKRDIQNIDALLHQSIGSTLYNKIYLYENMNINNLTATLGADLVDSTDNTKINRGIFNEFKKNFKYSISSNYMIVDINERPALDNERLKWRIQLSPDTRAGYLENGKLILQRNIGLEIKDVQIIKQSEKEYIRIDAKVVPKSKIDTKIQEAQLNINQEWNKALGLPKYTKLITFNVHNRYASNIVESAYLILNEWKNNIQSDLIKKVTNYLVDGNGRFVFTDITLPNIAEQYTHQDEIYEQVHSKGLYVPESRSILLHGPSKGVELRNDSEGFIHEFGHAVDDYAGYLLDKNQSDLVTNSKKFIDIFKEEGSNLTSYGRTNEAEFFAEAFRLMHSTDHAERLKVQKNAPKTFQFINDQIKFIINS
# BoNT-A LC inh2: BoNT/A light chain protease inhibitors, primary screen, biochemical, flow cytometry, MLPCN library | Botulinum neurotoxin type A light chain protease (Clostridium botulinum A str. ATCC 3502) | multiplex microsphere protease substrate cleavage | inhibition, % at 10 µM | actives 0.17% (n = 360,000); note: plate controls were buffer without enzyme for full effect and enzyme alone for no effect
# Autofluor counter: compound fluorescence in toxin protease inhibitor counterscreen | compound autofluorescence counterscreen, microsphere flow cytometry; stronger effect = higher value | fluorescence intensity (test concentration not listed) | actives 3.1% (n = 360,000) | AID 624483; in the data active = fluorescence intensity above about 16000; inconclusive = no clear call, values can overlap the other calls
# * marks the source's active call; other numbers are inactive results; ? = inconclusive. In the library only some 3.5% were active in any assay of this set; here they are far more common. Cut-off read from the data, not from the text of the source, unless noted: active = inhibition above about 30%; inconclusive = no clear call, values can overlap the other calls; inactive = below that.
SMILES,BoNT-F LC inh,Anthrax LF inh2,BoNT-A LC inh2,Autofluor counter
C=CCOc1c(Br)cc(CNc2ccc(NC(=O)C(C)C)c(OC)c2)cc1OC,4.8,-8.6,?,20313*
CC1(C)OC(=O)C2=C(C[C@@H](C3CC3)O[C@@H]2C2CC2)O1,0.1,-2.0,-1.0,6372
CCN1C(=O)/C(=C/C=C2\C=CN(CC)c3ccccc32)SC1=S,-8.6,16.3,41.1*,6742
CCOC(=O)N(c1ccccc1)P1(=S)OCC(C)O1 (configuration not stated),-2.9,0.5,-1.1,20958*
O=C(COC(=O)c1ccc(F)cc1F)NCc1ccc2c(c1)OCO2,-3.3,2.7,0.0,3348
Nc1cc2c(cc1Br)-c1ccccc1C2=NO,-6.8,-0.8,0.7,3025
NC(=O)c1c(NC(=O)CCCC(=O)O)sc2c1CCCCCC2,1.5,-1.7,-0.3,2094
CCN(CC)CCCNS(=O)(=O)c1ccc(OC)cc1,-3.5,-1.4,?,17061*
Cc1nn(-c2ccccc2)c(C)c1/C=N/N1CCN(c2ccccc2)CC1,-5.5,-5.7,-1.8,20444*
CC(C)Cc1ccc(C(C)CC2=CCC(CN(C)C)C2=O)cc1 (configuration not stated),-11.5,-1.7,0.5,3904
COc1ccc(-c2nn3c(-c4ccccc4)nnc3s2)cc1,-0.5,-0.1,0.2,20178*
O=C(Nc1ccc(Cl)cc1)c1csc(-c2ccccc2)n1,-3.4,-3.6,-0.9,16593*
Cc1cc(C)c(C(=O)COC(=O)c2cccc(S(=O)(=O)N3CCOCC3)c2)cc1C,3.7,5.5,0.1,3531
CCOc1cc(NC(=S)NCCCN2CCOCC2)c(OCC)cc1NC(=O)C(C)C,-7.0,-0.1,-0.7,2166
O=c1c(-c2nnc(SCc3ccc(Cl)cc3Cl)o2)cccn1Cc1ccccc1,-0.7,0.5,?,22041*
O=C(Oc1coc(CSc2nnc(NC(=O)C3CC3)s2)cc1=O)c1c(F)cccc1F,-3.5,-5.0,48.5*,3946
O=c1ncn(-c2cccc(F)c2)c2ncccc12,1.1,-0.2,?,19821*
O=S(=O)(c1cc(Cl)ccc1Br)N1CCCCC1,4.1,-5.5,3.7,21533*
CCOC(=O)N1CCN(C(=O)c2cccn3c(=O)c4cc(Br)ccc4nc23)CC1,-1.0,-7.4,0.8,4184
CCOc1ccc(S(=O)(=O)N2CCC(C(=O)Nc3ccccc3N3CCCC3)CC2)cc1,-13.6,0.0,-0.8,4356
CC(C)(C)c1ccc(C(=O)N2CCC2(C)C(=O)Nc2ccc3nc[nH]c3c2)cc1 (configuration not stated),-6.4,-6.1,0.0,3806
COc1ccc2c(Cl)c(C(=O)N/N=C/c3c(C)[nH]c4ccccc34)sc2c1,-8.5,22.2,35.9*,20361*
O=C(COc1ccc(C(=S)N2CCOCC2)cc1)N1CCOCC1,-8.8,2.8,-3.7,7074
COc1ccc2nc(NC(=O)C(NS(=O)(=O)c3cccs3)C(C)C)sc2c1 (configuration not stated),-5.9,-3.0,-4.4,21430*
O=C(COc1ccc(Br)cc1)N1CCN(c2ncccn2)CC1,4.9,3.3,1.6,4579
SMILES,BoNT-F LC inh,Anthrax LF inh2,BoNT-A LC inh2,Autofluor counter
CC(C)(C)Cc1c(-c2ccc(C#N)cc2)nc2ccc(Cl)cn12,-25.4,1.5,1.8,2994
CCCS(=O)(=O)NC(=O)C1(C)CCN(C(=O)c2cccs2)C1 (configuration not stated),-4.8,-5.4,0.3,3360
O=C(NCc1ccc(F)cc1)C(c1cccs1)N(C(=O)c1csnn1)C1CC1 (configuration not stated),20.4,0.7,?,16343*
CCCC(=O)Nc1ccc(C(=O)NCC2CCCO2)cc1 (configuration not stated),-0.8,0.9,-2.2,24245*
CC(C)c1ccc2oc(-c3ccc(N)cc3)nc2c1,-8.4,-1.6,-7.1,21916*
COc1cc(S(=O)(=O)Nc2c(C)cc(C)cc2C)ccc1Cl,3.8,-11.8,5.3,17705*
COc1cc(NC(=O)c2ccco2)c(C(=O)O)cc1OC,-2.1,-2.8,-2.2,23681*
CCCS(=O)(=O)NC(=O)C1(C)CCCN(C(=O)c2cc(F)cc(F)c2)C1 (configuration not stated),-1.5,-3.8,-0.2,3982
Cc1cccc(N(C)S(=O)(=O)c2ccc3c(c2)NC(=O)CC(=O)N3)c1,-0.5,3.0,0.2,4510
CCCS(=O)(=O)NC(=O)C1(C)CCN(C(=O)c2cc(C(C)(C)C)nn2C)C1 (configuration not stated),-8.3,0.8,-0.2,2995
Cc1ccccc1NC(=O)CSc1nc(N)c(C#N)cc1C#N,0.0,-2.1,0.0,16586*
COc1ccc(Br)cc1C(=O)Nc1ccccc1-c1ccccc1,-15.2,-2.9,-14.7,28074*
CCCCn1c(NC(=O)c2ccccc2Cl)c(C#N)c2nc3ccccc3nc21,-30.1,-2.1,9.9,3734
